# Test results published in PubChem BioAssay (NCATS).
# Inconclusive results are not listed. A call without a number means that no potency is given here. Active and inactive are the calls of the source. Unless noted, calls follow the shape of the dose curve; as a rule, active = well fitted inhibition curve with a large enough effect; inconclusive = small, poorly fitted or top-dose-only effect; inactive = flat fitted curve, though single readings scatter.
# Tests used:
# [1] = qHTS profiling for inhibitors of Plasmodium falciparum proliferation (AID 504749); also: nearly all actives have a fitted effect of over 60% in size; settings: P. falciparum in erythrocytes, SYBR Green DNA, 72 h
# Outline: (§1)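 Readout was DNA-dye fluorescence from lysed cultures, ex 485/em 535 nm. Parasitized red cells had grown 72 h with compound; data scaled between 0.29 uM artemisinin and DMSO wells and corrected using vehicle-only plates.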
# 3D7 = experiment: as above; settings: P. falciparum in erythrocytes, SYBR Green DNA, 72 h; series mostly up to 28.7 µM
# Outline: as §1
# 7G8 = experiment: as above; settings: P. falciparum in erythrocytes, SYBR Green DNA, 72 h; series mostly up to 28.7 µM
# Outline: as §1
# AA1029 = experiment: as above; settings: P. falciparum in erythrocytes, SYBR Green DNA, 72 h; series mostly up to 28.7 µM
# Outline: as §1
# AS120 = experiment: as above; settings: P. falciparum in erythrocytes, SYBR Green DNA, 72 h; series mostly up to 28.7 µM
# Outline: as §1
# ATS189 = experiment: as above; settings: P. falciparum in erythrocytes, SYBR Green DNA, 72 h; series mostly up to 28.7 µM
# Outline: as §1
# ATS95 = experiment: as above; settings: P. falciparum in erythrocytes, SYBR Green DNA, 72 h; series mostly up to 28.7 µM
# Outline: as §1
# C2A = experiment: as above; settings: P. falciparum in erythrocytes, SYBR Green DNA, 72 h; series mostly up to 28.7 µM
# Outline: as §1
# CP185 = experiment: as above; settings: P. falciparum in erythrocytes, SYBR Green DNA, 72 h; series mostly up to 28.7 µM
# Outline: as §1
# CP191 = experiment: as above; settings: P. falciparum in erythrocytes, SYBR Green DNA, 72 h; series mostly up to 28.7 µM
# Outline: as §1
# CP192 = experiment: as above; settings: P. falciparum in erythrocytes, SYBR Green DNA, 72 h; series mostly up to 28.7 µM
# Outline: as §1
# CP194 = experiment: as above; settings: P. falciparum in erythrocytes, SYBR Green DNA, 72 h; series mostly up to 28.7 µM
# Outline: as §1
# CP201 = experiment: as above; settings: P. falciparum in erythrocytes, SYBR Green DNA, 72 h; series mostly up to 28.7 µM
# Outline: as §1
# CP203 = experiment: as above; settings: P. falciparum in erythrocytes, SYBR Green DNA, 72 h; series mostly up to 28.7 µM
# Outline: as §1
# CP211 = experiment: as above; settings: P. falciparum in erythrocytes, SYBR Green DNA, 72 h; series mostly up to 28.7 µM
# Outline: as §1
# CP215 = experiment: as above; settings: P. falciparum in erythrocytes, SYBR Green DNA, 72 h; series mostly up to 28.7 µM
# Outline: as §1
# CP217 = experiment: as above; settings: P. falciparum in erythrocytes, SYBR Green DNA, 72 h; series mostly up to 28.7 µM
# Outline: as §1
# CP237 = experiment: as above; settings: P. falciparum in erythrocytes, SYBR Green DNA, 72 h; series mostly up to 28.7 µM
# Outline: as §1
# CP238 = experiment: as above; settings: P. falciparum in erythrocytes, SYBR Green DNA, 72 h; series mostly up to 28.7 µM
# Outline: as §1
# [2] = qHTS drug screen for cell cycle checkpoint inhibitors in PARPi-resistant BRCA-mutant ovarian cancer cell lines. (AID 1963452; calls by dose curve); settings: PEO1/OlaR viability, CellTiter-Glo luminescence, 96 h, stronger effect = lower value
# Outline: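 PEO1, PEO4 and PEO1/OlaR ovarian cancer cells, 600 per well, exposed 96 h at 37C to a dilution series. Viability read by CellTiter-Glo luminescence, normalized to DMSO and empty wells; activity summarized as Z-AUC.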
# [3] = at 12.8 µM (top of the series), parasite line A
# [4] = at 12.8 µM (top of the series), parasite line B
# [5] = measured here: PEO1 parental Z-AUC
# [6] = at 28.7 µM (top of the series), parasite line A
# [7] = at 28.7 µM (top of the series), parasite line B
smiles,measurement,setting,value
CN/C(=C\[N+](=O)[O-])NCCSCc1csc(CN(C)C)n1,"activity, negative = inhibition",[1]; [3],4.23% (inactive)
same,"activity, negative = inhibition",[1]; [4],7.76% (inactive)
same,Potency,3D7,inactive
same,Potency,7G8,inactive
same,Potency,AA1029,inactive
same,Potency,AS120,inactive
same,Potency,ATS189,inactive
same,Potency,ATS95,inactive
same,Potency,C2A,inactive
same,Potency,CP185,inactive
same,outcome,CP191,inactive
same,outcome,CP192,inactive
same,outcome,CP194,inactive
same,outcome,CP201,inactive
same,Potency,CP203,inactive
same,outcome,CP211,inactive
same,Potency,CP215,inactive
same,outcome,CP217,inactive
same,Potency,CP237,inactive
same,Potency,CP238,inactive
CCCCCOC(=O)Nc1nc(=O)n([C@@H]2O[C@H](C)[C@@H](O)[C@H]2O)cc1F,Z-AUC,[2],-0.294 (inactive)
same,Z-AUC,[2]; [5],-0.525
same,Z-AUC,[2]; measured here: PEO4 Z-AUC,-0.448
O=C(O)c1ccc(OCCCOc2ccc(C(=O)O)cc2)cc1,"activity, negative = inhibition",[1]; [6],0.28% (inactive)
same,"activity, negative = inhibition",[1]; [7],9.9% (inactive)
same,Potency,3D7,inactive
same,Potency,7G8,inactive
same,Potency,AA1029,inactive
same,Potency,AS120,inactive
same,Potency,ATS189,inactive
same,Potency,ATS95,inactive
same,Potency,C2A,inactive
same,Potency,CP185,inactive
same,outcome,CP191,inactive
same,outcome,CP192,inactive
same,outcome,CP194,inactive
same,outcome,CP201,inactive
same,Potency,CP203,inactive
same,outcome,CP211,inactive
same,Potency,CP215,inactive
same,outcome,CP217,inactive
same,Potency,CP237,inactive
same,Potency,CP238,inactive
C/C=C/C(=O)N(CC)c1ccccc1C,Z-AUC,[2],0.904 (inactive)
same,Z-AUC,[2]; [5],0.852
same,Z-AUC,[2]; measured here: PEO4 Z-AUC,0.821
CC(O)CCCCn1c(=O)c2c(ncn2C)n(C)c1=O (configuration not stated),"activity, negative = inhibition",[1]; [6],9.1% (inactive)
same,"activity, negative = inhibition",[1]; [7],4.96% (inactive)
same,Potency,3D7,inactive
same,Potency,7G8,inactive
same,Potency,AA1029,inactive
same,Potency,AS120,inactive
same,Potency,ATS189,inactive
same,Potency,ATS95,inactive
same,Potency,C2A,inactive
same,Potency,CP185,inactive
same,outcome,CP191,inactive
same,outcome,CP192,inactive
same,outcome,CP194,inactive
same,outcome,CP201,inactive
same,Potency,CP203,inactive
same,outcome,CP211,inactive
same,Potency,CP215,inactive
same,outcome,CP217,inactive
same,Potency,CP237,inactive
same,Potency,CP238,inactive
CC1CC(OC(=O)c2ccccc2O)CC(C)(C)C1 (configuration not stated),"activity, negative = inhibition",[1]; [6],-5.75% (inactive)
same,"activity, negative = inhibition",[1]; [7],14.6% (inactive)
same,Potency,3D7,inactive
same,Potency,7G8,inactive
same,Potency,AA1029,inactive
same,Potency,AS120,inactive
same,Potency,ATS189,inactive
same,Potency,ATS95,inactive
same,Potency,C2A,inactive
same,Potency,CP185,inactive
same,outcome,CP191,inactive
same,outcome,CP192,inactive
same,outcome,CP194,inactive
same,outcome,CP201,inactive
same,Potency,CP203,inactive
same,outcome,CP211,inactive
same,Potency,CP215,inactive
same,outcome,CP217,inactive
same,Potency,CP237,inactive
same,Potency,CP238,inactive
CNCc1ccccc1,"activity, negative = inhibition",[1]; [6],11.1% (inactive)
same,"activity, negative = inhibition",[1]; [7],15.3% (inactive)
same,Potency,3D7,inactive
same,Potency,7G8,inactive
same,Potency,AA1029,inactive
same,Potency,AS120,inactive
same,Potency,ATS189,inactive
same,Potency,ATS95,inactive
same,Potency,C2A,inactive
same,Potency,CP185,inactive
same,outcome,CP191,inactive
same,outcome,CP192,inactive
same,outcome,CP194,inactive
same,outcome,CP201,inactive
same,Potency,CP203,inactive
same,outcome,CP211,inactive
same,Potency,CP215,inactive
same,outcome,CP217,inactive
same,Potency,CP237,inactive
same,Potency,CP238,inactive
CNc1c2c(nn1C)CCCC2,"activity, negative = inhibition",[1]; [6],6.6% (inactive)
same,"activity, negative = inhibition",[1]; [7],23% (inactive)
same,Potency,3D7,inactive
same,Potency,7G8,inactive
same,Potency,AA1029,inactive
same,Potency,AS120,inactive
same,Potency,ATS189,inactive
same,Potency,ATS95,inactive
same,Potency,C2A,inactive
same,Potency,CP185,inactive
same,outcome,CP191,inactive
same,outcome,CP192,inactive
same,outcome,CP194,inactive
same,outcome,CP201,inactive
same,Potency,CP203,inactive
same,outcome,CP211,inactive
same,Potency,CP215,inactive
same,outcome,CP217,inactive
same,Potency,CP237,inactive
same,Potency,CP238,inactive
Cc1onc(-c2ccccc2)c1-c1ccc(S(N)(=O)=O)cc1,Z-AUC,[2],-1 (inactive)
same,Z-AUC,[2]; [5],-0.334
same,Z-AUC,[2]; measured here: PEO4 Z-AUC,0.0747
same,"activity, negative = inhibition",[1]; [6],-24.3% (inactive)
same,Potency,3D7,inactive
same,Potency,7G8,inactive
same,Potency,AA1029,inactive
same,Potency,AS120,inactive
same,Potency,ATS189,inactive
same,Potency,ATS95,inactive
same,Potency,C2A,inactive
same,Potency,CP185,inactive
same,outcome,CP191,inactive
same,outcome,CP192,inactive
same,outcome,CP194,inactive
same,outcome,CP201,inactive
same,Potency,CP203,inactive
same,outcome,CP211,inactive
same,outcome,CP217,inactive
same,Potency,CP237,inactive
same,Potency,CP238,inactive
COc1ccc(C(=O)NCc2ccc(OCCN(C)C)cc2)cc1OC,"activity, negative = inhibition",[1]; [6],-0.299% (inactive)
same,"activity, negative = inhibition",[1]; [7],-0.981% (inactive)
same,Potency,3D7,inactive
same,Potency,7G8,inactive
same,Potency,AA1029,inactive
same,Potency,AS120,inactive
same,Potency,ATS189,inactive
same,Potency,ATS95,inactive
same,Potency,C2A,inactive
same,Potency,CP185,inactive
same,outcome,CP191,inactive
same,outcome,CP192,inactive
same,outcome,CP194,inactive
same,outcome,CP201,inactive
same,Potency,CP203,inactive
same,outcome,CP211,inactive
same,Potency,CP215,inactive
same,outcome,CP217,inactive
same,Potency,CP237,inactive
same,Potency,CP238,inactive
OCc1ccc(Cl)cc1Cl,"activity, negative = inhibition",[1]; [6],-3.83% (inactive)
same,"activity, negative = inhibition",[1]; [7],-17.4% (inactive)
same,Potency,3D7,inactive
same,Potency,7G8,inactive
same,Potency,AA1029,inactive
same,Potency,AS120,inactive
same,Potency,ATS189,inactive
same,Potency,ATS95,inactive
same,Potency,C2A,inactive
same,Potency,CP185,inactive
same,outcome,CP191,inactive
same,outcome,CP192,inactive
same,outcome,CP194,inactive
same,outcome,CP201,inactive
same,Potency,CP203,inactive
same,outcome,CP211,inactive
same,Potency,CP215,inactive
same,outcome,CP217,inactive
same,Potency,CP237,inactive
same,Potency,CP238,inactive
COc1ccc(O)cc1,"activity, negative = inhibition",[1]; [6],-6.25% (inactive)
same,"activity, negative = inhibition",[1]; [7],-15.4% (inactive)
same,Potency,3D7,inactive
same,Potency,7G8,inactive
same,Potency,AA1029,inactive
same,Potency,AS120,inactive
same,Potency,ATS189,inactive
same,Potency,ATS95,inactive
same,Potency,C2A,inactive
same,Potency,CP185,inactive
same,outcome,CP191,inactive
same,outcome,CP192,inactive
same,outcome,CP194,inactive
same,outcome,CP201,inactive
same,Potency,CP203,inactive
same,outcome,CP211,inactive
same,Potency,CP215,inactive
same,outcome,CP217,inactive
same,Potency,CP237,inactive
same,Potency,CP238,inactive
COc1cc(O)cc(O)c1,"activity, negative = inhibition",[1]; [6],4.63% (inactive)
same,"activity, negative = inhibition",[1]; [7],-8.81% (inactive)
same,Potency,3D7,inactive
same,Potency,7G8,inactive
same,Potency,AA1029,inactive
same,Potency,AS120,inactive
same,Potency,ATS189,inactive
same,Potency,ATS95,inactive
same,Potency,C2A,inactive
same,Potency,CP185,inactive
same,outcome,CP191,inactive
same,outcome,CP192,inactive
same,outcome,CP194,inactive
same,outcome,CP201,inactive
same,Potency,CP203,inactive
same,outcome,CP211,inactive
same,Potency,CP215,inactive
same,outcome,CP217,inactive
same,Potency,CP237,inactive
same,Potency,CP238,inactive
CC(C)(C)C(=O)OCOC(=O)[C@@H]1N2C(=O)[C@@H](NC(=O)[C@H](N)c3ccccc3)[C@H]2SC1(C)C,"activity, negative = inhibition",[1]; [3],-1.26% (inactive)
same,"activity, negative = inhibition",[1]; [4],-15.3% (inactive)
same,Potency,3D7,inactive
same,Potency,7G8,inactive
same,Potency,AA1029,inactive
same,Potency,AS120,inactive
same,Potency,ATS189,inactive
same,Potency,ATS95,inactive
same,Potency,C2A,inactive
same,Potency,CP185,inactive
same,outcome,CP191,inactive
same,outcome,CP192,inactive
same,outcome,CP194,inactive
same,outcome,CP201,inactive
same,Potency,CP203,inactive
same,outcome,CP211,inactive
same,Potency,CP215,inactive
same,outcome,CP217,inactive
same,Potency,CP237,inactive
same,Potency,CP238,inactive
